The source of these data is PubChem BioAssay.

Assay [1] can be described thus: binders of probe aFSTL3 on microarray, primary screen, stem cell growth factor project, biochemical, small-molecule microarray, fluorescence 635/667 (AID 1064).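 Further: measures binding of the biotinylated anti-FSTL3 antibody to printed compounds.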 The settings on record: higher = more signal.
Assay [2] can be described thus: binders from COS7 lysate, DM2A8 probe, primary screen, torsin A project, cell lysate, small-molecule microarray, fluorescence 635/667 (AID 1065). Conditions: higher = more signal, COS7 lysate expressing mutant human TOR1A.
Assay [3] in a line: binders of probe aFGF2 on microarray, primary screen, stem cell growth factor project, biochemical, small-molecule microarray, fluorescence 635/667 (AID 1067).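 Further: measures binding of biotinylated aFGF2 protein to printed compounds on slides; z-score merges feature fluorescence and signal-to-noise across triplicate slides.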 Conditions: higher = more signal.
A short description of assay [4]: binders of probe aFGF10 on microarray, primary screen, stem cell growth factor project, biochemical, small-molecule microarray, fluorescence 635/667 (AID 1071).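 Further: score merges 667 nm spot intensity and signal to noise from triplicate slides.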 The settings on record: higher = more signal.
Assay [5] deals with Neurogenic locus notch homolog protein 2 (Homo sapiens) (UniProt Q04721). The assay can be described thus: Notch2 binders on small-molecule microarrays, primary screen, biochemical, small-molecule microarray, 635 nm fluorescence, stem cell growth factors (AID 1073). The settings on record: Notch2 binding, higher = more signal.
Chain of Neurogenic locus notch homolog protein 2 (Homo sapiens) (Q04721 whole entry, looked up, canonical isoform): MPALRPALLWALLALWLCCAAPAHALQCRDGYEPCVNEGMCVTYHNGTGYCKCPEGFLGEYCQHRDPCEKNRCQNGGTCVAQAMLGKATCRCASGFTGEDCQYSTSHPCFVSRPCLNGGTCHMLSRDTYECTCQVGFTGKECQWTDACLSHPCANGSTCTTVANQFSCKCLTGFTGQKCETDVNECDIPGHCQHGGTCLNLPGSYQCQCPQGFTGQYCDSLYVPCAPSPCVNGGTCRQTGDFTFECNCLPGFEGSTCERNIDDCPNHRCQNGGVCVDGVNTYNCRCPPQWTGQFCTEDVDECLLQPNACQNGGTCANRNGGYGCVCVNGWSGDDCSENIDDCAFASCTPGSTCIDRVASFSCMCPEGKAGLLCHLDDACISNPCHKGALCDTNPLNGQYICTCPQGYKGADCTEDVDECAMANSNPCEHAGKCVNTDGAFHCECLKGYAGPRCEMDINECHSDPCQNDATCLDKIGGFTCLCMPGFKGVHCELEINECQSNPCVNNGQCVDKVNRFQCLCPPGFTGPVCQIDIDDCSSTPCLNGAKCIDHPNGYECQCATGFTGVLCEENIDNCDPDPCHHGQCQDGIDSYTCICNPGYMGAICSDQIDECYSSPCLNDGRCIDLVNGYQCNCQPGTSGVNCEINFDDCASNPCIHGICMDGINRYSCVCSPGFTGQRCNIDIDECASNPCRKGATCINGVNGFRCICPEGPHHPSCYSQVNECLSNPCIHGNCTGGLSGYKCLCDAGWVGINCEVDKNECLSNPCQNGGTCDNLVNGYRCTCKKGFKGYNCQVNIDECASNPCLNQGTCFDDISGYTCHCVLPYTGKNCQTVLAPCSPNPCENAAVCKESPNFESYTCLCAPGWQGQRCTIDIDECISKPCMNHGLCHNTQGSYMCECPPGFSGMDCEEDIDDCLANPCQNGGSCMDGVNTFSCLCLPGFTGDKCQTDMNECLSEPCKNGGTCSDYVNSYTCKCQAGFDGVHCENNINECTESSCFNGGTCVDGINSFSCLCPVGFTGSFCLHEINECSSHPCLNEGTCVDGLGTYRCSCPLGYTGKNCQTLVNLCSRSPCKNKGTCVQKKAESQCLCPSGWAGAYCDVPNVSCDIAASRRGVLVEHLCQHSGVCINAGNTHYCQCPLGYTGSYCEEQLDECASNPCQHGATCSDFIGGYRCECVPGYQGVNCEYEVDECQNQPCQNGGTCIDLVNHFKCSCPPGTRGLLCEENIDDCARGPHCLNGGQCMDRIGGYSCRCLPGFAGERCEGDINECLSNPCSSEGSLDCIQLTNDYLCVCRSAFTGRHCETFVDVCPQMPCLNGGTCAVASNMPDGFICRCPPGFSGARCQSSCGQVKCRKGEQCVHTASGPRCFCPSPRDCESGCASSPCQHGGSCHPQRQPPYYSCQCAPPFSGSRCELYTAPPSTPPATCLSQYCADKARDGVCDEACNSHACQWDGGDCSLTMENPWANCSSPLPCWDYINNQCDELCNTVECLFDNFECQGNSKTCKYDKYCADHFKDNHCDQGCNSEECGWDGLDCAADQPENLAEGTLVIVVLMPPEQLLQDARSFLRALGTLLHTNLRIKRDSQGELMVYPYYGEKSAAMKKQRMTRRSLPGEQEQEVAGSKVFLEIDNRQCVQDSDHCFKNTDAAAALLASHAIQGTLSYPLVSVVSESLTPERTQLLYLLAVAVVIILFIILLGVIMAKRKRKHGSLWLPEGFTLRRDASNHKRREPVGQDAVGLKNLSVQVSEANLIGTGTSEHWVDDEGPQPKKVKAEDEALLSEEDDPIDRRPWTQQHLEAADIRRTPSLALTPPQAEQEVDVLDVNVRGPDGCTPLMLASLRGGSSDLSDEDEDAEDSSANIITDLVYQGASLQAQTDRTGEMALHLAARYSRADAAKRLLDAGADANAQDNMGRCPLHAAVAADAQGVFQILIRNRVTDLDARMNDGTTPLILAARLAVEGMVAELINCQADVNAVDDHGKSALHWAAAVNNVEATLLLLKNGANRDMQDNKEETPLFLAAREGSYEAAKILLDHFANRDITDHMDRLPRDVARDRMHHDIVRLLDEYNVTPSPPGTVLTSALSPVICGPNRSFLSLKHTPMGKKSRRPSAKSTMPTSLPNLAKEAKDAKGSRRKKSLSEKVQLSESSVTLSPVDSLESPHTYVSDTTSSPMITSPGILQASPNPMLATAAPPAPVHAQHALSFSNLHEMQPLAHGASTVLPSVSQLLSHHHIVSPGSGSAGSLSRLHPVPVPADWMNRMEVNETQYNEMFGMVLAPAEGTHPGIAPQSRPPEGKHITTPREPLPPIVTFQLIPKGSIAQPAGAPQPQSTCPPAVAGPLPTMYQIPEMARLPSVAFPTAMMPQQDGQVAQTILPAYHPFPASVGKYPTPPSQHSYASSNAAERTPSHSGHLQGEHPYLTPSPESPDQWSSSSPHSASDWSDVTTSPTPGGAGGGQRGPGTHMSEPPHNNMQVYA
Assay [6] concerns the target Pro-neuregulin-1, membrane-bound isoform (Homo sapiens) (UniProt Q02297). The assay can be described thus: NRG1 binders on small-molecule microarrays, primary screen, psychiatric disease protein project, biochemical, small-molecule microarray, fluorescence 635/667 (AID 1075).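 Further: score combines 667 nm spot fluorescence with signal to noise.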 Conditions: NRG1 binding, 635 nm fluorescence, higher = more signal.
For assay [7], the system named is Neuregulin-1 EGF-like domain. Description: binders of neuregulin-1 EGF-like domain, primary screen, biochemical, small-molecule microarray, 635 nm fluorescence (AID 1081).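 Further: binding of the protein to compounds printed on small-molecule microarray slides.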 The settings on record: small-molecule microarray binding, higher = more signal.
Assay [8] can be described thus: FRG1 promoter luciferase signal modulators, primary screen, FRG1 inhibition for FSHD, cell-based, C2C12 myotubes, firefly/Renilla luciferase, luminescence (AID 1084). The settings on record: higher = more signal, called active from +8 up or from −8 down.
A short description of assay [9]: binders of probe aFST on microarray, primary screen, stem cell growth factor project, biochemical, small-molecule microarray, fluorescence 635/667 (AID 1086).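 Further: score merges 667 nm fluorescence with signal-to-noise of each printed compound spot.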 Conditions: higher = more signal.
A short description of assay [10]: binders of probe aHhip on microarray, primary screen, stem cell growth factor project, biochemical, small-molecule microarray, fluorescence 635/667 (AID 1087).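 Further: score merges spot fluorescence at 667nm with spot signal to noise ratio.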 The settings on record: higher = more signal.

Calls of active or inactive are those of the source.

Chain of Pro-neuregulin-1, membrane-bound isoform (Homo sapiens) (Q02297 whole entry, looked up, the tested form may be a part, canonical isoform): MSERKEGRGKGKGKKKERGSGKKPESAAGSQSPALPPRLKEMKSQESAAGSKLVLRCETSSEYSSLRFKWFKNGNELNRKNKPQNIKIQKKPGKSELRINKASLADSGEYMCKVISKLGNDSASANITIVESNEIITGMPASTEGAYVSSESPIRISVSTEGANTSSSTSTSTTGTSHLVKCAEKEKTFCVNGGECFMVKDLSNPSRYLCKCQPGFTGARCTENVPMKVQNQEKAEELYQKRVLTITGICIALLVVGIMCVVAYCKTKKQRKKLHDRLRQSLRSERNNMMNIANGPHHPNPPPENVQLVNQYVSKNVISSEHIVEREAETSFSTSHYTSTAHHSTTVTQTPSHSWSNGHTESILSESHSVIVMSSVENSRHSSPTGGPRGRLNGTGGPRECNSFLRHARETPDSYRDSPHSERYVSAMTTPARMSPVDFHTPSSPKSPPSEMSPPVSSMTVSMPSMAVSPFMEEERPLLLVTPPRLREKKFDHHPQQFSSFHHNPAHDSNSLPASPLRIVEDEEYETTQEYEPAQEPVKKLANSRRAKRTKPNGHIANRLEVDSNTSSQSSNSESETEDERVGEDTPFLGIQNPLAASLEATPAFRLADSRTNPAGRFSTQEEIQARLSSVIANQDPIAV

On to `COCCOC(=O)N1C(=O)[C@@]2(c3ccccc31)[C@H](C(=O)N1CCCCCCC1)[C@H]1C(=O)O[C@H](c3ccccc3)[C@H](c3ccccc3)N1[C@@H]2c1ccc(OCCO)cc1`, for which the composite z-score was 4.16 in assay [1]; 2.62 in assay [2]; 1.09 in [3]; 1.49 in [4]; 1.75 in assay [5]; 2.93 in [6]. In addition, the composite z-score is 1.5 in [7], 3.82 in assay [9] and 3.98 in [10]. For the same compound, the z-score in [8] is -1.64 (inactive).

For `COc1ccc([C@H]2OC[C@@H]3CCC(=O)N32)cc1`, the composite z-score in assay [1] was -0.136; in assay [2], 0.428; in assay [3] it was -0.169; in [4] it was 0.733; in assay [5], 0.471; in assay [6], 0.0194. The composite z-score is 1.19 in [7], 0.664 in assay [9] and -0.0581 in [10]. The z-score in assay [8] was 0.0543 (inactive).

`C=C(CCCC)/C(=C/C[C@@H](OC(C)=O)c1cccc(OCCO)c1)c1cnc2ccccc2c1`: the composite z-score in [1] is -0.0295; in assay [2], 0.314; in [3] it was -0.0015; in assay [4], 0.0122; in [5], 0.249; in assay [6], 0.122. The figures for the composite z-score in assay [7], in assay [9] and in [10] were 0.274, 0.219 and 0.235, respectively. The z-score in [8] was -0.269 (inactive).

As to `CC(=O)NCCCC[C@@H]1NC(=O)[C@H]2C[C@@H](C(=O)NCCCCCNC(=O)CS)[C@@H](c3ccc(O)cc3)N2C1=O`, the composite z-score in [1] was 0.894; in assay [2], 0.122; in [3], -0.0358; in assay [4], -0.0035; in [5], -0.886; in [6] it was 0.0616. The composite z-score in assay [7] was 1.34; in assay [9] it was -0.226; in [10], -0.175. Besides, in assay [8], the z-score was 0.515 (inactive).

With `CO[C@H]1O[C@H](CO)[C@@H](OC(=O)Nc2ccccc2)[C@@H]2OC(=O)[C@@H](Cc3ccc4ccccc4c3)C/C=C/C[C@H](Cc3ccc4ccccc4c3)C(=O)O[C@@H]12`, the composite z-score came to 0.0395 in [1]; 0.821 in [2]; 0.126 in [3]; 0.908 in [4]; 0.336 in [5]; 0.915 in assay [6]. Further, the results for the composite z-score in assay [7], in assay [9] and in assay [10] were 0.965, 0.316 and -0.191, respectively. The z-score in [8] was -1.62 (inactive).

`CC(C)(C)OC(=O)CC[C@]1(C(N)=O)N=C(c2ccc(OCCCO)cc2)O[C@H]1c1ccccc1`: the composite z-score was found to be 1.05 in assay [1]; 1.16 in assay [2]; 0.0466 in assay [3]; 0.27 in assay [4]; 1.53 in assay [5]; 2.53 in assay [6]. Also, the composite z-score in assay [7] is 1.07; in assay [9], 0.994; in [10] it was 0.294. Besides, the z-score in [8] is -0.578 (inactive).

For `COc1ccc([Si](C)(C)[C@@H]2[C@@H](CC(=O)N3Cc4ccccc4C[C@H]3CO)O[C@]3(C(=O)N(Cc4cccc(N5CCC5=O)c4)c4ccccc43)[C@H]2C)cc1`, the composite z-score in assay [1] is -0.0762; in assay [2] it was 0.3; in [3] it was -0.07; in assay [4], 0.507; in assay [5] it was 0.596; in assay [6] it was 0.592. Besides, the composite z-score was determined as 1.22 in assay [7], 0.113 in assay [9] and 0.35 in [10]. In addition, the z-score in assay [8] is -1.07 (inactive).

With `CCCC=C(CCC)[C@@H](NC(=O)OCC(C)C)c1ccccc1`, the composite z-score was 1.28 in [1]; -0.122 in [2]; 0.685 in assay [3]; 0.444 in assay [4]; 1.33 in assay [5]; -0.111 in assay [6]. The composite z-score in assay [7] worked out at 0.762; in [9], 2.06; in assay [10] it was 0.152. Besides, in assay [8], the z-score is 2.06 (inactive).

`[N-]=[N+]=NCc1ccccc1C[C@@]1(C(=O)NCC(O)CO)N=C(c2ccc(OCCCO)cc2)O[C@@H]1c1ccccc1` (stereo not given in full): the composite z-score in [1] is 1.03; in assay [2], 0.0102; in [3] it was -0.0459; in assay [4] it was 0.206; in assay [5], 0.111; in [6] it was 0.768. In addition, the composite z-score in [7] is 0.952; in [9], -0.12; in assay [10], -0.132. Further, the z-score in assay [8] was -1.26 (inactive).

Take `[N-]=[N+]=NCc1ccccc1[C@@H]1OC(c2ccc(OCCCO)cc2)=N[C@]1(CCS(=O)(=O)c1ccccc1)C(=O)N1CCOCC1`: the composite z-score stood at 0.788 in assay [1]; 1.17 in [2]; 0.0332 in assay [3]; 0.89 in assay [4]; 1.64 in assay [5]; 1.48 in [6]. Also, the composite z-score in assay [7] was 1.29; in assay [9] it was 1.25; in assay [10] it was -0.0296. Also, the z-score in assay [8] is 0.291 (inactive).

For `C=CC[C@@]1(C(=O)N2CCCCC2)N=C(c2ccc(OCCCO)cc2)O[C@@H]1c1ccccc1N=[N+]=[N-]`, the composite z-score is 0.292 in assay [1]; -0.0912 in assay [2]; -0.0198 in assay [3]; 0.555 in [4]; 1.55 in assay [5]; 1.4 in assay [6]. In addition, the composite z-score in assay [7] is 1.23; in assay [9], 0.833; in [10], -0.0618. The z-score in assay [8] is -0.546 (inactive).

Take `CCCCC(=C=CC[C@@H](O)c1ccc(CO)o1)CCO`: the composite z-score in assay [1] is -0.369; in assay [2], 0.152; in assay [3], -0.0602; in assay [4] it was 0.143; in assay [5], -0.168; in [6], 0.457. Moreover, the composite z-score is 1.19 in [7], -0.118 in assay [9] and 0.238 in assay [10]. In assay [8], the z-score is 0.161 (inactive).

Consider `CC(CO)N1C(=O)[C@@H]2C3C(=O)OCCC/C=C\[C@H]3OC23C=CCN(CCN2CCOCC2)C(=O)[C@@H]13` (stereo not given in full), for which the composite z-score in assay [1] was -0.547; in [2], 0.163; in [3] it was -0.139; in assay [4], 0.38; in assay [5] it was -0.59; in [6], -0.31. For the same compound, the figures for the composite z-score in [7], in [9] and in assay [10] were 0.47, -0.28 and -0.212, respectively. Besides, the z-score in [8] was -0.55 (inactive).

With `COc1ccc([Si](C)(C)[C@@H]2[C@@H](CCn3cc([C@H](O)c4ccccc4)nn3)O[C@]3(C(=O)N(Cc4cccc(N5CCC5=O)c4)c4ccccc43)[C@H]2C)cc1`, the composite z-score was -0.0168 in [1]; -0.185 in [2]; -0.116 in [3]; 0.232 in [4]; -0.205 in assay [5]; 0.292 in assay [6]. The figures for the composite z-score in [7], in assay [9] and in assay [10] were 0.729, -0.162 and -0.249, respectively. In assay [8], the z-score was 0.795 (inactive).

Regarding `OB1C=CCC(CCc2ccccc2)O1` (stereo not given), the composite z-score was 0.0393 in [1]; -0.334 in assay [2]; -0.0883 in assay [3]; -0.254 in assay [4]; -0.809 in [5]; -0.995 in assay [6]. For the same compound, the composite z-score was -0.989 in [7], -0.393 in assay [9] and -0.132 in assay [10]. The z-score in assay [8] is -0.209 (inactive).

In the case of `C=CCC(OC(C)=O)[C@@H]1[C@@H](N(Cc2ccc(-c3cccc(C(F)(F)F)c3)o2)C(=O)Cc2ccc(OC)cc2)c2cc(OCCCO)ccc2N1C(=O)c1ccc2ccccc2c1` (stereo not given in full), the composite z-score was 0.0929 in [1]; -0.404 in assay [2]; -0.043 in assay [3]; -0.608 in assay [4]; -0.654 in [5]; 0.522 in [6]. Moreover, the values for the composite z-score in assay [7], in assay [9] and in assay [10] were -0.125, 0.234 and -0.236, respectively. Besides, the z-score in assay [8] was 0.782 (inactive).

In the case of `O=C1C2C=CC(C(O)c3c(F)cccc3Cl)N(Nc3ccccc3F)C2C(=O)N1c1ccccc1` (stereo not given), the composite z-score in [1] was 0.472; in assay [2], 0.374; in assay [3], 0.11; in assay [4] it was 0.574; in assay [5] it was 1.65; in assay [6] it was 1.37. Further, the composite z-score in assay [7] was 1.15; in assay [9] it was 1.04; in [10], 0.113. Further, the z-score in assay [8] was -3.2 (inactive).
